Data published in PubChem BioAssay (NCATS).
Inconclusive results are not listed. Activity calls are given as the source filed them. Unless noted, the call rests on the fitted dose curve; in most records, active means well fitted curve in the direction sought with a large enough effect; inconclusive means small, poorly fitted or top-dose-only effect, or another doubt; inactive means no such curve, though single readings can be large; an effect the other way counts as inactive or inconclusive.

Columns and labels:
[1] = target: Pyruvate kinase PKM (Homo sapiens) (UniProt P14618); assay: qHTS Assay for Activators of Human Muscle Pyruvate Kinase (AID 954; active means well fitted curve in the direction sought with a large enough effect, not every such curve was filed as active)
Sequence of Pyruvate kinase PKM (Homo sapiens) (P14618 whole entry, looked up): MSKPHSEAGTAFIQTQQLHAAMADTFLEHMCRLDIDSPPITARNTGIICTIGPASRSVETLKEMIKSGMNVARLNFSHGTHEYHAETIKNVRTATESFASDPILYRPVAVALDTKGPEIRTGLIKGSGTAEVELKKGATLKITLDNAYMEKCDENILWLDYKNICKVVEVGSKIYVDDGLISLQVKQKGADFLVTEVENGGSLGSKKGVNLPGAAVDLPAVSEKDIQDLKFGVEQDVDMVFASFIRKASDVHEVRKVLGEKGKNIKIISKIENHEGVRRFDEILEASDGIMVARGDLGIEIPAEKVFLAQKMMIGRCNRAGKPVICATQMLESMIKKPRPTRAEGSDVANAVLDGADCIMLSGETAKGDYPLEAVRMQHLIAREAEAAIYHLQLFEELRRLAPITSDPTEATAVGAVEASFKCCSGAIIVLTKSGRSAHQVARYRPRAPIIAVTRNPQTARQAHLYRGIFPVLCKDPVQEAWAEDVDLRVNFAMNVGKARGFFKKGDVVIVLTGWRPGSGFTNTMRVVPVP
Summary of the method: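 Enzyme was run at intermediate activity so both inhibitors and activators could be detected. ATP formed from ADP and PEP by 0.1 nM human PKM2 during a 1 h room-temperature incubation was quantified by coupled luciferase luminescence.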

[2] = Cell Viability - LYMP1-002 - Assay at 16 hr (AID 948)
Summary of the method: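 Acute cytotoxicity is scored as a concentration-dependent fall in intracellular ATP in a human lymphoblastoid line (LYMP1-002) after 16 hr compound exposure at 37 C, measured by luciferase luminescence.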

[3] = MultiTox-Fluor Cytotoxicity Assay - LYMP1-002 - Live Cells (AID 955);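 further: cells exposed to compound for 16 hours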
Summary of the method: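 Cytotoxicity in the human lymphoblastoid line LYMP1-002 is measured as loss of live-cell protease activity after 16 h treatment in complete culture medium. AC50 is derived from Hill-equation fits of qHTS concentration-response data.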

[4] = MultiTox-Fluor Cytotoxicity Assay - LYMP1-002 - Dead Cells (AID 960);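 further: cells exposed to compound for 16 h at 37 °C; nearly all actives have a fitted effect of over 60% in size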
Summary of the method: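 Acute cytotoxicity in a human lymphoblastoid line is scored as rising dead-cell protease signal after 16 hr exposure at 37 C, measured fluorometrically (485/520).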

[5] = MultiTox-Fluor Cytotoxicity Assay - LYMP1-003 - Dead Cells (AID 961);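 further: cells exposed to compound for 16 h at 37 °C; nearly all actives have a fitted effect of over 70% in size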
Summary of the method: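 Acute toxicity is scored as increased dead-cell protease activity in human lymphoblastoid LYMP1-003 cells after 16 h compound exposure in complete culture medium. Activity is normalized to DMSO basal and 15 uM tetraoctylammonium bromide as full response.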

[6] = MultiTox-Fluor Cytotoxicity Assay - LYMP1-003 - Live Cells (AID 962);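 further: cells exposed to compound for 16 hours at 37 °C; cytotoxic hits lower the live-cell protease signal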
Summary of the method: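 Cells plated at 2500 per well and incubated 5 hr; compounds added and incubated 16 hr at 37 C; MultiTox-Fluor reagent added for 60 min at room temperature; fluorescence of liberated AFC measured at 405/510 nm.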

[7] = Cell Viability - LYMP1-003 - Assay at 24 hr (AID 963)
Summary of the method: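 Acute toxicity in LYMP1-003 lymphoblastoid cells: 24 hr compound treatment at 37 C, ATP measured with CellTiter-Glo after 30 min at room temperature. AC50 derived by fitting the Hill equation to qHTS titrations.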

[8] = Cell Viability - LYMP2-003 (AID 965);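 further: cells exposed to compounds for 24 h before reading; nearly all actives have a fitted effect of over 50% in size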
Summary of the method: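 Acute cytotoxicity is scored as a concentration-dependent drop in intracellular ATP, measured by luciferase luminescence in human lymphoblastoid cells treated for 24 hours at 37 C. AC50 values derive from Hill-equation modelling.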

Measured: Potency

O=C(O)c1cc(=O)c2ccccc2[nH]1
inactive: [1]

CN1CCC[C@H]1c1cccnc1
inactive: [2] | [3] | [4] | [5] | [6] | [7] | [8]

Nc1nc2ccc([N+](=O)[O-])cc2s1
inactive: [2] | [3] | [4] | [5] | [6] | [7] | [8]

CC(C)(C=O)Cc1cc(C(C)(C)C)c(O)c(C(C)(C)C)c1
inactive: [1]

O=c1cc(-c2ccccc2)oc2ccccc12
inactive: [2] | [3] | [4] | [5] | [6] | [7] | [8]

c1ccc2sc(SSc3nc4ccccc4s3)nc2c1
inactive: [2] | [3] | [4] | [5] | [6] | [7] | [8]

CN(C)c1ccc(N=NS(=O)(=O)O)cc1
inactive: [2] | [3] | [4] | [5] | [6] | [7] | [8]

CCCOC(=O)c1ccc(O)cc1
inactive: [2] | [3] | [4] | [5] | [6] | [7] | [8]

O=C(O)CC[C@@H](C(=O)O)N1C(=O)c2ccccc2C1=O
inactive: [1]

Nc1ccc(O)c([N+](=O)[O-])c1
inactive: [2] | [3] | [5] | [6] | [7] | [8]

N#C/C(=C\c1c[nH]c2ccccc12)C(=O)c1ccc(O)c(O)c1
inactive: [1]

CC1(C)CCC=[N+]1[O-]
inactive: [1]

S=c1[nH]c2ccccc2s1
inactive: [2] | [3] | [4] | [5] | [6] | [7] | [8]

CN(C)C(N)=NCCC[C@H](N)C(=O)O
inactive: [1]

CC(C)NCC(O)COc1cccc2ccccc12 (configuration not stated)
inactive: [2] | [3] | [5] | [6] | [7] | [8]
